From PubChem BioAssay (EPA / NIEHS) come the findings set out here.

Activity calls are given as the source filed them. Rule for the calls: active = hit-call score of the fitted dose curve at least 0.9, where 1 is the maximum; inactive = score below 0.9.

Conditions in all cases: mRNA level, 48 h; actives raise or lower the signal
Read-out in assay [1]: Alkaline Phosphatase, Placental (ALPP) gene, ALPP (gene 250)
Kind of assay: LTEA_HepaRG_ALPP: Life Technologies and Expression Analysis (LTEA) Assay for Alkaline Phosphatase, Placental (ALPP) gene using HepaRG (AID 2283468). The gist of the method: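 qRT-PCR readout of ALPP mRNA (Fluidigm TaqMan), normalized to ACTB/GAPDH/POLR2A, after 48 h chemical exposure of HepaRG cells; 8-point half-log series, top 100 uM, 0.5% DMSO vehicle. Bidirectional curve fit versus DMSO baseline.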

Read-out in assay [2]: Bcl-2 (BAD) gene, BAD (gene 572)
Kind of assay: LTEA_HepaRG_BAD: Life Technologies and Expression Analysis (LTEA) Assay for Bcl-2 (BAD) gene using HepaRG (AID 2283469). The gist of the method: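 Differentiated HepaRG cells were exposed in duplicate in 0.5% DMSO for 48 h to eight-point half-log concentrations up to 100 uM. BAD mRNA was measured by Fluidigm TaqMan qRT-PCR, normalized to ACTB, GAPDH and POLR2A, and fitted bidirectionally against DMSO.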

Read-out in assay [3]: Bcl-2 (BAX) gene, BAX (gene 581)
In words: LTEA_HepaRG_BAX: Life Technologies and Expression Analysis (LTEA) Assay for Bcl-2 (BAX) gene using HepaRG (AID 2283470). The gist of the method: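 Differentiated human HepaRG cells, plated 48 h then switched to serum-free induction medium, were exposed 48 h to 8 half-log concentrations up to 100 uM in 0.5% DMSO; BAX mRNA measured by qRT-PCR, normalized to ACTB, GAPDH, POLR2A.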

Read-out in assay [4]: adenosine kinase (ADK) gene, ADK (gene 132)
Kind of assay: LTEA_HepaRG_ADK: Life Technologies and Expression Analysis (LTEA) Assay for adenosine kinase (ADK) gene using HepaRG (AID 2283471). The gist of the method: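 ADK expression quantified by qRT-PCR, normalised to three housekeeping genes, after 48 h exposure of HepaRG cells to eight concentrations (top 100 uM, half-log steps, duplicate, 0.5% DMSO). Up- or down-regulation fitted relative to vehicle.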

Read-out in assay [5]: Alpha-fetoprotein (AFP) gene, AFP (gene 174)
Kind of assay: LTEA_HepaRG_AFP: Life Technologies and Expression Analysis (LTEA) Assay for Alpha-fetoprotein (AFP) gene using HepaRG (AID 2283472). An outline of the steps:
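Human HepaRG cells plated 48 h, then switched to serum-free induction medium and exposed in duplicate for 48 h to 8-point half-log series from 100 uM in 0.5% DMSO. AFP mRNA by qRT-PCR, normalized to ACTB, GAPDH, POLR2A; bidirectional fit versus DMSO.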

Read-out in the next assay: BCL2L11 (gene 10018)
In words: LTEA_HepaRG_BCL2L11: Life Technologies and Expression Analysis (LTEA) Assay for Bcl-2 (BCL2L11) gene using HepaRG (AID 2283473). The gist of the method:
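HepaRG, 48 h exposure, 8-pt half-log series from 100 uM in 0.5% DMSO, duplicates; qRT-PCR (Fluidigm TaqMan) for BCL2L11, housekeeping-normalized; bidirectional curve fit relative to DMSO baseline.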

Read-out in assay [6]: Apolipoprotein A-V (APOA5) gene, APOA5 (gene 116519)
In words: LTEA_HepaRG_APOA5: Life Technologies and Expression Analysis (LTEA) Assay for Apolipoprotein A-V (APOA5) gene using HepaRG (AID 2283474). An outline of the steps: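 HepaRG, 48 h chemical exposure in serum-free induction medium, 8-pt half-log series (top 100 uM), 0.5% DMSO vehicle, duplicates. Readout: APOA5 mRNA by qRT-PCR, housekeeping-normalized; bidirectional fit vs DMSO baseline.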

Read-out in assay [7]: Apoptosis regulator Bcl-2 (Homo sapiens) (UniProt P10415)
In words: LTEA_HepaRG_BCL2: Life Technologies and Expression Analysis (LTEA) Assay for Bcl-2 gene using HepaRG (AID 2283475). The gist of the method:
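Differentiated HepaRG cells in serum-free induction medium were exposed for 48 h to eight half-log concentrations up to 100 uM in 0.5% DMSO, in duplicate. BCL2 mRNA was quantified by TaqMan qRT-PCR normalised to ACTB, GAPDH and POLR2A, with bidirectional fitting versus DMSO.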

Read-out in the next assay: Caspase-3 (Homo sapiens) (UniProt P42574)
Kind of assay: LTEA_HepaRG_CASP3: Life Technologies and Expression Analysis (LTEA) Assay for cysteine-aspartic acid protease (CASP3) using HepaRG (AID 2283477). The gist of the method:
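HepaRG, 48 h exposure, 8 conc. (top 100 uM, half-log steps, duplicate), 0.5% DMSO vehicle; qRT-PCR of CASP3 transcript, housekeeping-normalised (ACTB/GAPDH/POLR2A); bidirectional curve fit vs DMSO baseline.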

Read-out in assay [8]: Cytochrome P450 (CYP24A1), CYP24A1 (gene 1591)
Kind of assay: LTEA_HepaRG_CYP24A1: Life Technologies and Expression Analysis (LTEA) Assay for Cytochrome P450 (CYP24A1) using HepaRG (AID 2283478). The gist of the method: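 qRT-PCR read-out: CYP24A1 transcript levels normalized to three housekeeping genes, bidirectional curve fits against 0.5% DMSO baseline. Human HepaRG cells treated 48 h with chemicals at eight concentrations from 100 uM in half-log steps.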

Read-out in assay [9]: Cytochrome P450 (CYP1A2), CYP1A2 (gene 1544)
In words: LTEA_HepaRG_CYP1A2: Life Technologies and Expression Analysis (LTEA) Assay for Cytochrome P450 (CYP1A2) using HepaRG (AID 2283479). An outline of the steps:
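HepaRG, 48 h exposure, top 100 uM, half-log 8-pt, 0.5% DMSO vehicle, duplicates. Readout: TaqMan qRT-PCR of CYP1A2 mRNA, housekeeping-normalized (ACTB/GAPDH/POLR2A). Gain/loss fit relative to DMSO baseline.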

Read-out in assay [10]: cysteine-aspartic acid protease (CASP8), CASP8 (gene 841)
Kind of assay: LTEA_HepaRG_CASP8: Life Technologies and Expression Analysis (LTEA) Assay for cysteine-aspartic acid protease (CASP8) using HepaRG (AID 2283480). The gist of the method:
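Differentiated HepaRG cells in serum-free induction medium, 48 h exposure, eight-point half-log series from 100 uM in 0.5% DMSO, duplicates. CASP8 mRNA by qRT-PCR, normalized to ACTB, GAPDH, POLR2A; bidirectional fit versus DMSO.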

Read-out in assay [11]: Cytochrome P450 (CYP2B6), CYP2B6 (gene 1555)
In words: LTEA_HepaRG_CYP2B6: Life Technologies and Expression Analysis (LTEA) Assay for Cytochrome P450 (CYP2B6) using HepaRG (AID 2283481). The gist of the method: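 Read-out is CYP2B6 mRNA by TaqMan qRT-PCR, normalized to three housekeeping genes and fitted bidirectionally against 0.5% DMSO baseline. Human HepaRG cells received test chemicals for 48 h, top concentration 100 uM, half-log dilutions.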

Read-out in assay [12]: Cytochrome P450 2C19 (Homo sapiens) (UniProt P33261)
Kind of assay: LTEA_HepaRG_CYP2C19: Life Technologies and Expression Analysis (LTEA) Assay for CYP2C19 using HepaRG (AID 2283482). The gist of the method: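 HepaRG, 48 h chemical exposure, 8-pt half-log series from 100 uM in 0.5% DMSO, duplicates. Readout: CYP2C19 mRNA by TaqMan qRT-PCR, housekeeping-normalized. Bidirectional fit vs DMSO baseline; phenobarbital 1mM as induction control.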

Read-out in a further assay: CYP2C8 (gene 1558)
Kind of assay: LTEA_HepaRG_CYP2C8: Life Technologies and Expression Analysis (LTEA) Assay for CYP2C8 using HepaRG (AID 2283483). An outline of the steps:
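Differentiated HepaRG cells in serum-free induction medium exposed 48 h in duplicate to 8 half-log concentrations from 100 uM in 0.5% DMSO. CYP2C8 mRNA by qRT-PCR normalized to ACTB, GAPDH, POLR2A; bidirectional fit versus DMSO.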

Read-out in a further assay: CYP2C9 (gene 1559)
Kind of assay: LTEA_HepaRG_CYP2C9: Life Technologies and Expression Analysis (LTEA) Assay for CYP2C9 using HepaRG (AID 2283484). The gist of the method: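 Differentiated human HepaRG cells in serum-free induction medium were exposed 48 h to chemicals in 8-point half-log series from 100 uM (0.5% DMSO), in duplicate. CYP2C9 mRNA was measured by qRT-PCR, normalized to ACTB/GAPDH/POLR2A, with bidirectional fitting versus DMSO.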

Read-out in a further assay: CYP2E1 (gene 1571)
Kind of assay: LTEA_HepaRG_CYP2E1: Life Technologies and Expression Analysis (LTEA) Assay for CYP2E1 using HepaRG (AID 2283485). The gist of the method:
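HepaRG cells in serum-free induction medium exposed 48 h to test chemicals, 8 half-log concentrations up to 100 uM in 0.5% DMSO, duplicate. CYP2E1 mRNA by qRT-PCR, normalized to ACTB, GAPDH, POLR2A; bidirectional fit versus DMSO.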

Read-out in a further assay: CYP4A11 (gene 1579)
In words: LTEA_HepaRG_CYP4A11: Life Technologies and Expression Analysis (LTEA) Assay for CYP4A11 using HepaRG (AID 2283486). An outline of the steps: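 CYP4A11 transcript levels were quantified by TaqMan qRT-PCR after HepaRG human liver cells were treated for 48 hours with test chemicals (top 100 uM, half-log dilutions, 0.5% DMSO). Gain or loss of signal was fitted relative to DMSO.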

Read-out in assay [13]: Cytochrome P450 3A4 (Homo sapiens) (UniProt P08684)
In words: LTEA_HepaRG_CYP3A4: Life Technologies and Expression Analysis (LTEA) Assay for CYP3A4 using HepaRG (AID 2283487). An outline of the steps: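 Differentiated HepaRG cells, plated 48 h, then dosed 48 h in serum-free induction medium with 0.5% DMSO, 8 half-log concentrations up to 100 uM, duplicate. CYP3A4 mRNA by qRT-PCR, normalized to ACTB/GAPDH/POLR2A; bidirectional fit versus DMSO.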

Apoptosis regulator Bcl-2 (Homo sapiens), sequence (P10415 whole entry, looked up): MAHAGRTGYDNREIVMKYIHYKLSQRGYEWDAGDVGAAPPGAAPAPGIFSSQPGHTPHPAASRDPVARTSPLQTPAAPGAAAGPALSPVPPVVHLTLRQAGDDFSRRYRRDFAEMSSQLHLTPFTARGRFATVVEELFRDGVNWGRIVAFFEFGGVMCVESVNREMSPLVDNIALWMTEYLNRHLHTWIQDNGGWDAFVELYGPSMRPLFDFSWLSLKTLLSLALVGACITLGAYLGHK
Cytochrome P450 3A4 (Homo sapiens), sequence (P08684 whole entry, looked up): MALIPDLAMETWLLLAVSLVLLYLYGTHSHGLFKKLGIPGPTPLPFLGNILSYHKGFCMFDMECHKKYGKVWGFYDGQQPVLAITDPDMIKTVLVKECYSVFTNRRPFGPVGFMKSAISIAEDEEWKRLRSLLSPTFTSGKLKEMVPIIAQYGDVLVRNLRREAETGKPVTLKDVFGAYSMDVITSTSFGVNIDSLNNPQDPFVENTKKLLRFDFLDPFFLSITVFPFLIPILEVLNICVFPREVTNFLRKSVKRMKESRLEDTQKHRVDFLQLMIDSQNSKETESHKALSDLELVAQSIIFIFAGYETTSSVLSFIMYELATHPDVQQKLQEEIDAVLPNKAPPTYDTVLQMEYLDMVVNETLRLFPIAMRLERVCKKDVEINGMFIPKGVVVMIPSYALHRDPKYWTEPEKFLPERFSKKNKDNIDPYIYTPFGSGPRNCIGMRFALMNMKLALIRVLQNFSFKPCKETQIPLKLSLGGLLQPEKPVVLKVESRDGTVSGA
Cytochrome P450 2C19 (Homo sapiens), sequence (P33261 whole entry, looked up): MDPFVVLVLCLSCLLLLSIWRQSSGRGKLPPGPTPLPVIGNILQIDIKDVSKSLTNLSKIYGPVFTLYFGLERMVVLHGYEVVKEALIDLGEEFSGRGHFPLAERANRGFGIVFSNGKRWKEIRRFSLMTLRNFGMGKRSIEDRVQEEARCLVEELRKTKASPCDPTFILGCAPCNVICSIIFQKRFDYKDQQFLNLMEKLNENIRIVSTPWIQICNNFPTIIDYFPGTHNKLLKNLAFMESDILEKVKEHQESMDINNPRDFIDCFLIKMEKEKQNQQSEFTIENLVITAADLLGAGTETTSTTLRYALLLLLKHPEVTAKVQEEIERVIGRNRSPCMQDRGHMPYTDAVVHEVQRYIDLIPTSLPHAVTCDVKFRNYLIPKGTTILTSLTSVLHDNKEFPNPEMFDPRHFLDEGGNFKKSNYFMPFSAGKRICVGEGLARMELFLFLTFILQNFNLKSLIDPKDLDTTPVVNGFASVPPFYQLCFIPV
Caspase-3 (Homo sapiens), sequence (P42574 whole entry, looked up): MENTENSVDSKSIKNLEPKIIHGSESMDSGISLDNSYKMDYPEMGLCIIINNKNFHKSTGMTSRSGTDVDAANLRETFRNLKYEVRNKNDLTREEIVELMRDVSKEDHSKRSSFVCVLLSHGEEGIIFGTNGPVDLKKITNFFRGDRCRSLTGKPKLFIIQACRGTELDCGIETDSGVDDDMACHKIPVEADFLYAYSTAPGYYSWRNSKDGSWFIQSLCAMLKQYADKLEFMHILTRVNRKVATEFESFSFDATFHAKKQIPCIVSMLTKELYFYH

For `Cc1cc(O)ccc1Cl`, the call (in assay [1]; in assay [2]; in assay [3]; in assay [4]; in [5]; with BCL2L11 (gene 10018)) was inactive. The result (in [6]; in assay [7]; with Caspase-3 (Homo sapiens); in assay [8]; in assay [9]; in assay [10]) was inactive. Also, the compound was called inactive (in [11]; in [12]; with CYP2C8 (gene 1558); in the assay with CYP2C9 (gene 1559); with CYP2E1 (gene 1571); with CYP4A11 (gene 1579)). Moreover, the result in assay [13] was inactive.

`Oc1ccc(Cl)cc1Cl`: the call (in [1]; in assay [2]; in assay [3]; in assay [5]; with BCL2L11 (gene 10018); in assay [6]) was inactive. Moreover, the compound was called inactive (in assay [7]; with Caspase-3 (Homo sapiens); in assay [8]; in assay [9]; in assay [10]; in assay [11]). Moreover, the call (in [12]; with CYP2C8 (gene 1558); in the assay with CYP2C9 (gene 1559); with CYP2E1 (gene 1571); with CYP4A11 (gene 1579); in [13]) was inactive.

For `O=C(O)C(F)(F)C(F)(F)C(F)(F)C(F)(F)C(F)(F)F`, the result (in [1]; in assay [2]; in assay [3]; in [5]; with BCL2L11 (gene 10018); in assay [6]) was inactive. Also, the outcome (in assay [7]; in [8]; in [9]; in assay [10]; in the assay with CYP2E1 (gene 1571); in [13]) was inactive. Moreover, the AC50 in assay [4] is 3 µM (active); with Caspase-3 (Homo sapiens), 9.92 µM (active); in assay [11], 19.6 µM (active); in assay [12], 5.35 µM (active); in the assay with CYP2C8 (gene 1558), 8.32 µM (active); in the assay with CYP2C9 (gene 1559), 9.92 µM (active). Moreover, the concentration at half-maximal activity (AC50) with CYP4A11 (gene 1579) was 50 µM (active).

Regarding `O=C(NC(=O)c1cc(F)c(F)cc1Cl)Nc1cc(F)ccc1N1CCC(C(=O)O)CC1`, the outcome (in assay [1]; in [2]; in assay [3]; in assay [4]; in [5]; with BCL2L11 (gene 10018)) was inactive. For the same compound, the compound was called inactive (in [6]; in assay [7]; with Caspase-3 (Homo sapiens); in assay [8]; in [9]; in assay [10]). The result (in assay [11]; in assay [12]; with CYP2C8 (gene 1558); with CYP2C9 (gene 1559); in assay [13]) was inactive. Besides, the AC50 is 10.3 µM (active) with CYP2E1 (gene 1571) and 6.34 µM (active) in the assay with CYP4A11 (gene 1579).

As usually defined, the AC50 is the midpoint of the concentration-response curve, whichever way the signal moves.
